# Assay results published in PubChem BioAssay (NCATS).
# Inconclusive results are not listed. Active and inactive are the calls of the source. The call rests on the fitted dose curve; in most records, active means well fitted activation curve with a large enough effect; inconclusive means small, poorly fitted or top-dose-only effect; inactive means flat fitted curve, though single readings scatter. Peptide text beside a SMILES is read from it. * marks the point of attachment. Hexanoyl = CCCCCC(=O)*
# Test: HEK293 18hr Apoptosis Induction qHTS against the NCATS CANVASS Library (AID 1347357); on caspase activation: 0% is about no effect
# Conditions: HEK293 caspase-3/7 Caspase-Glo luminescence; series mostly up to 46.1 µM; caspase activation: at the top concentration
# Excerpt: Natural products and their derivatives continue to be wellsprings of nascent therapeutic potential. However, many laboratories have limited resources for biological evaluation, leaving their previously isolated or synthesized compounds largely or completely untested. To address this issue, the Canvass library of natural products was assembled (https://tripod.nih.gov/canvass), in collaboration with academic and industry researchers, for quantitative high-throughput screening (qHTS) across a diverse set of cell-based and biochemical assays. The pure (>85% purity by liquid chromatography/mass spectrometry [LC/MS]) Canvass library of 346 natural products were submitted by 45 academic laboratories and companies around the world. We collected pure natural products to circumvent deconvolution and structure elucidation due to time and resource limitations. The library was formatted into 1536-well plates and evaluated in 50 qHTS (in an 11-pnt concentration series) bioassays with broad scope of disease-relevant mechanisms. The resulting data set from 50 different assays was then systematically analyzed to identify overall trends and specific natural products with interesting biological activities. Reported herein are the results of each individual qHTS and their corresponding assay protocol. The Caspase-Glo (R) (Promega) is a homogeneous, luminescent assay that measures caspase activity. The detection substrate contains tetrapeptide sequence DEVD in an "add-mix-measure" format. The reagent generates a luminescent signal produced by a thermostable luciferase. The luminescence is proportional to the amount of caspase activity in the assay reaction. National Center for Advancing Translational Sciences (NCATS), Rockville, MD National Institute of Health (NIH), Bethesda, Maryland
# Cancer Cell Apoptosis Assay 1. In a 1536 well, white solid bottom tissue culture plates (Corning 7494), HEK293 cancer cells in DMEM + 10% FBS + 1% P/S media were dispensed in each well at a final concentration of 500 cells / well (5uL volume) using the Multidrop Combi (Thermo Fisher Scientific) dispenser. 2. Compounds were pin transferred (~23nL volume) via Wako Pin-tool (Wako Automation, Richmond VA) equipped with a 1536 pin head. The assay plates were treated with compounds in a concentration series with a final concentration range of 0.17nM to 103uM. 3. Doxorubicin was used as a control in a 16pnt titration (1mM; 1:2 dilution; 16-points; n = 2; column 3, rows 1 - 32) and was pin transferred via Wako Pin-tool equipped with a 1536 pin head. The final concentration range of doxorubicin is 0.1nM - 4uM. 4. The assay plates were incubated for 18 hours at 37 degrees C/5% CO2/95% Rh. 5. 3uL Caspase-Glo 3/7 (R) (Promega) detection reagent was then added to the assay plates (columns 2 - 48, rows 1 - 32) and incubated at room temperature, covered from light, for 15 min. 6. Luminescence signal was acquired via the ViewLux plate reader (PerkinElmer) using a clear filter, 20 second exposure and 2x binning settings.
# Potency means the concentration at half of the fitted maximal effect.
SMILES,caspase activation,Potency
C[C@]12CC[C@]3(C1)[C@H](CC2=O)C[C@@H](OC(=O)c1ccccc1)[C@H]1[C@](C)(C(=O)O)CCC[C@@]13C,9.41% (inactive),–
O=C1CC(c2ccc(O)cc2)Oc2ccccc21 (stereo not given),-8.92% (inactive),–
Cc1cc(O)cc2c1C(=O)c1c(O)cc(O)cc1C2=O,2.55% (inactive),–
C=C[C@](Cl)(CBr)CCC=C(C)C,2.14% (inactive),–
C=C[C@]1(C)CC[C@@H]([C@H](C)C(=O)/C=C/C(C)(C)O)O1,-0.438% (inactive),–
CN1CCc2cc3c(c4c2C1(C)C(=O)c1cc(O)ccc1-4)OCO3 (stereo not given),0.624% (inactive),–
C=C1CC[C@@H](O[C@H]2C[C@@](O)([C@H](C)NC(=O)c3[nH]c(C)c(Cl)c3Cl)[C@H](O)[C@@H](C)O2)[C@@H]2C=C[C@H](C)C(/C(O)=C3/C(=O)[C@H](C(C)C)N([C@@H]4O[C@H](C)[C@H](OC(N)=O)[C@H](OC(C)=O)[C@@H]4OC)C3=O)[C@@H]12 (stereo not given in full),5.86% (inactive),–
CC[C@@H](c1cc(OC)c(OC)cc1OC)[C@H](C)[C@@H](/C(C)=C/c1cc(OC)c(OC)cc1OC)c1cc(OC)c(OC)cc1OC,–,inactive
C/C(=C\[C@H](C)C(=O)/C=C/CC1CC(=O)NC(=O)C1)[C@@H]1OC(=O)CCCC/C=C/[C@H](O)[C@@H](O)[C@@H]1C,8.96% (inactive),–
C/C=C/[C@H]1[C@H]2C(=O)c3c(O)c(C)c(O)c(C)c3[C@]1(C(=O)O)C(=O)C=C2C,2.4% (inactive),–
C=C[C@@]1(C)CC[C@@H]([C@H](C)C(C)=O)O1,1.77% (inactive),–
COc1cc(C2OCC3C(c4ccc(O)c(OC)c4)OCC23)ccc1O (stereo not given),1.93% [at 9.19 µM] (inactive),–
C/C=C1/C2=CCCN3C(=O)O[C@H]([C@H]1O)[C@H]23,-0.933% (inactive),–
CCCCCC(=O)N[C@@H](CC(C)C)C(=O)N[C@H](C=O)CCC(=O)O (Hexanoyl-Leu-Glu-aldehyde),-3.61% (inactive),–
O=C1CCC(=O)N(O)CCCCCNC(=O)CCC(=O)N(O)CCCCCNC(=O)CCC(=O)N(O)CCCCCN1,-1.37% (inactive),–
O=C1CC(c2ccc(O)cc2)Oc2cc(O)ccc21 (stereo not given),-7.82% (inactive),–
O=C1CC2OCC=C3CN4C5CC3C2[C@@H]2N1c1ccccc1[C@]52C[C@@H]4C1=C[C@H]2C3CC4N(CC[C@@]45c4ccccc4N(C1=O)[C@@H]25)C/C3=C/CO (stereo not given in full),8.79% (inactive),–
COc1cc2oc3ccccc3c(=O)c2cc1OC,-4.38% [at 91.4 µM] (inactive),–
CCCc1c2c([nH]c(=O)c1C)C(=O)c1[nH]c(=O)c(C)c(CCC)c1C2=O,-2.37% (inactive),–
COC12OC1(C13OC1(OC)C(=O)c1cc4cc(C)oc(=O)c4c(O)c1C3O)C(O)c1c(cc3cc(C)oc(=O)c3c1O)C2=O (stereo not given),2.42% (inactive),–

SMILES,caspase activation,Potency
C/C1=C/[C@@H](C)[C@H](O)[C@@H](O)/C=C/CC/C=C/C(=O)O[C@@H]1[C@H](C)C(=O)CCCC1CC(=O)NC(=O)C1,1.33% (inactive),–
CN1CC[C@@]23c4ccccc4N[C@@H]1[C@@]21CCN(C)[C@@H]3Nc2ccccc21,6.63% (inactive),–
C[C@@]12CCC[C@@](C)(C(=O)O)[C@H]1C[C@@H](O)[C@@]13C[C@@H](CC[C@@H]21)[C@](C)(O)C3,1.35% (inactive),–
C=C1C(=O)O[C@H]2[C@H]1CCC(C)=C1CC[C@@](C)(O)[C@@H]12,14.9% (inactive),–
CC(=O)N[C@H](C)c1nc(/C=C/C=C/C(=O)CC2CC(=O)CC[C@]2(C)O)cs1 (stereo not given in full),1.79% (inactive),–
C[C@@]12CCC[C@@](C)(C(=O)OP(=O)(O)OC[C@H]3O[C@@H](n4cnc5c(N)ncnc54)[C@H](O)[C@@H]3O)[C@H]1C[C@@H](O)[C@@]13C[C@@H](CC[C@@H]21)[C@](C)(O)C3,-0.82% (inactive),–
C[C@H](c1cnc(N)[nH]1)c1ccc(O)c2[nH]cc(-c3cnc(-c4c[nH]c5ccccc45)c(=O)[nH]3)c12,2.07% (inactive),–
O=C1OC(CCO)c2cccc(O)c21 (stereo not given),2.49% (inactive),–
C/C=C1/CN2C3CC1C1C=CC(=O)N4c5ccccc5[C@@]3(C[C@@H]2C2=C[C@H]3C5CC6N(CC[C@@]67c6ccccc6N(C2=O)[C@@H]37)C/C5=C/C)[C@H]14 (stereo not given in full),–,26.4 µM (active)
COC(=O)[C@@]1(C)CCC[C@]2(C)c3cc(OC)ccc3CC[C@@H]12,3.3% (inactive),–
Cc1occ2c1C(=O)c1c(cc(O)c(O)c1O)C2=O,0.863% (inactive),–
CC[C@@H]1C[C@@]2(CC)OC(=O)[C@@]3(CC)[C@H](CC)[C@@H]1[C@@H]23,1.25% (inactive),–
C[C@]12CCC[C@](C)(C(=O)O)[C@@H]1CC[C@@]1(C)c3cocc3CC[C@H]21,-1.25% (inactive),–
COc1cc2ccc(=O)oc2c(O)c1O[C@@H]1O[C@H](CO)[C@@H](O)[C@H](O)[C@H]1O,5.12% [at 27.5 µM] (inactive),–
C/C(=C\[C@H](C)C(=O)CCCC1CC(=O)NC(=O)C1)[C@@H]1OC(=O)/C=C/CC/C=C/[C@H](O)[C@@H](O)[C@@H]1C,-4.1% (inactive),–
C/C(=C\[C@H](C)C(=O)/C=C/CC1CC(=O)NC(=O)C1)[C@@H]1OC(=O)/C=C/CC/C=C/C[C@@H](O)[C@@H]1C,11.9% (inactive),–
CC[C@H](O)CCCCC[C@@H]1NC(=O)[C@H]2CCCCN2C(=O)[C@H]([C@H](C)CC)NC(=O)[C@H](Cc2cn(OC)c3ccccc23)NC1=O,5.44% (inactive),–
CC1=C(C)C(=O)OC(C(C)C2(O)CCC3C4C5OC5C5(O)CC=CC(=O)C5(C)C4CCC32C)C1 (stereo not given),-0.376% (inactive),–
C/C(=C\[C@H](C)C(=O)C[C@H](O)CC1CC(=O)NC(=O)C1)[C@@H]1OC(=O)CCCC/C=C/[C@@H](O)C[C@@H]1C,-1.86% (inactive),–
C[C@H](CCC(O)C(C)(O)CO)[C@@]1(O)CC[C@@]2(C)C3=C(CC[C@@]21C)[C@@]1(C)CCC(OC(=O)CCC(=O)O)C(C)(C)[C@@H]1CC3 (stereo not given in full),4.62% (inactive),–
